Assay outcomes (PubChem)
Caspase-7 inhib – caspase-7 (human) inhibition, allosteric or competitive; P55210; recombinant caspase-7, Ac-DEVD-AFC fluorescence rate; Potency, µM (series often up to 57.5 µM), inactives show at the highest dose activity change, negative = inhibition, usual class: inhibitors; 75,000 tested, 0.02% active; active = well fitted inhibition curve with a large enough effect in the main read-out, with a control signal flat, not every such curve was filed as active; inconclusive = small, poorly fitted or top-dose-only effect, or a change in a side signal; note: % of control where 0% means no effect
p53ts 39C kill – kills p53ts cells at the nonpermissive temperature; Potency, µM (series often up to 46.1 µM), for the others: at the top dose activity change, negative = cell killing, most hits filed as cytotoxic; H1299-p53A138V viability at 39C, ATP luminescence, 24 h; 130,000 tested, 1.5% active; AID 902; note: % is set by controls: 0 for no effect and ±100 for the full control effect; nearly all actives have a fitted effect of over 55% in size
Luciferase inh – firefly luciferase inhibition; Potency, µM (series often up to 57.1 µM), inactives show at the highest dose activity change, negative = inhibition, hits mostly inhibitors; purified firefly luciferase, luminescence, 8 min; 72,000 tested, 2.2% active; P08659; note: % is set by controls: 0 for no effect and ±100 for the full control effect; nearly all actives have a fitted effect of over 40% in size
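Inhibition of light generation by firefly luciferase from ATP and luciferin was profiled with concentration-response curves per sample, ATP held at 10 uM within the enzyme's linear range. Plates were read by luminescence after an 8-minute ambient incubation.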
Casp1 inh – allosteric or competitive inhibitors of human caspase-1 | P29466 | Caspase-1 enzyme, Ac-WEHD-AFC fluorogenic rate | Potency, µM (doses to about 57.5 µM), inactives show at the top dose activity change, negative = inhibition, usual class: inhibitors | 75,000 tested, 0.03% active | AID 900;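 note: plate controls were vehicle for no effect and no substrate for full effect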
p53ts 32C kill – kills p53ts cells at the permissive temperature. H1299-p53A138V at 32C, ATP luminescence viability, 24 h. Potency, µM (top dose mostly 46.1 µM), inactives show at the top dose activity change, negative = cytotoxicity, most hits filed as cytotoxic. 130,000 tested, 0.93% active;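 note: 0% = DMSO and -100% = full killing by reference compound; nearly all actives have a fitted effect of over 55% in size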
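Cells: H1299 p53ts (A138V), 600/well, pre-incubated 16–30 h at 37C. Cpd up to 46 uM, 24 h, 32C. Readout: ATPlite luminescence, 20 min RT. Normalization: DMSO vs tamoxifen 100 uM. AC50 by Hill equation.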
IkB signaling – suppresses IkB signaling in ABC-DLBCL reporter cells. AID 445. ABC-DLBCL IkBa-CBG/CBR dual luciferase ratio, 4 h; response scale: scaled: untreated 0%, proteasome inhibitor 100%. 110,000 tested, 0.04% active. Potency, µM (highest dose often 57.1 µM), inactives show at the highest dose IkBa stabilization activation; active = well fitted curve in the direction sought with a large enough effect in the signal ratio, not every such curve was filed as active; inconclusive = small, poorly fitted or top-dose-only effect, or a change in a side signal; the % refers to the signal ratio;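 note: the direction sought is a rising ratio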
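Curves were fitted separately to fusion (green), unfused (red) and ratio luminescence, then classed by r2, magnitude and activity. Cells: OCI-Ly3, 4 h compound plus doxycycline at 37C; 10 uM MG-132 defined full response.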
* hit, by the source's call; ? = inconclusive; . = not tested or not shown; ! = a repeat was not active; [ ] = remark or other dose. Hits are enriched below; roughly 2.5% of the tested compounds scored in any of these assays. Unless noted, calls come from the whole dose curve; as a rule, active = well fitted curve in the direction sought with a large enough effect; inconclusive = small, poorly fitted or top-dose-only effect, or another doubt; inactive = no such curve, though single readings can be large; an effect the other way counts as inactive or inconclusive. Potency is the fitted concentration of half-maximal effect.

SMILES | Caspase-7 inhib | p53ts 39C kill | Luciferase inh | Casp1 inh | p53ts 32C kill | IkB signaling
CC(C)(C)C(=O)Nc1ccc(-c2nc3ccccc3s2)cc1 | . | 0.316µM* | . | . | 0.316µM* | -0.7%
CCc1ccc(OC(=O)c2ccn(CC)n2)cc1 | 2.4% | -3.0% | 12.6µM* | 0.4% | -2.3% | -2.2%
CCC(C)S(=O)(=O)c1oc(-c2ccc(F)cc2)nc1S(=O)(=O)c1ccc(F)cc1 (configuration not stated) | . | 3.16µM* | . | . | 3.98µM* | ?
CCOC(=O)c1ccc(CNS(=O)(=O)c2c(C)ccc3nsnc23)o1 | 2.1% | 5.6% | -0.4% | 0.4% | 4.0% | -0.2%
CCN(CC)CCOC(=O)c1ccc(NC(=O)c2nn(-c3ccc(C)cc3)c(=O)c3c2c2ccccc2n3C)cc1 | . | 3.98µM* | . | . | 3.98µM* | ?
Cc1ccc(Nc2ncnc3c2nc2n3CCCC2)c(Br)c1 | . | . | . | . | 10µM* | .
CN(C)c1ncc2ncc(=O)n(CCC#N)c2n1 | ? | 9.6% | 0.9%[11.4 µM] | . | -0.7% | 1.1%[11.4 µM]
CCN(CC)CCCNC(=O)c1nn(-c2ccc(C)cc2)c(=O)c2c1c1ccccc1n2C | . | 9.2% | . | . | -9.3% | -0.8%
COc1ccccc1OC[C@H](O)COC(N)=O | -0.2%[25.7 µM] | -8.9%[20.6 µM] | 10.2%[25.5 µM] | -1.1%[25.7 µM] | -0.6%[20.6 µM] | 1.4%[25.6 µM]
O=C(Nc1ccc(-c2nc3ccccc3o2)c(O)c1)c1cc(-n2cnnc2)ccc1Cl | -1.6% | ? | -0.8% | -1.7% | ? | ?
Cn1cnc2cc(NC(=O)c3ccco3)ccc21 | -0.8% | 7.94µM* | -26.2% | 1.2% | 15.8µM* | 5.9%
CCOC(=O)c1cccc(NC(=O)c2cc3cc4ccc(C)cc4nc3s2)c1 | . | 10µM* | . | . | -4.6% | ?
COc1cccc(-c2cn3nc4c(nc3n2)CCCC4)c1 | ? | 5.01µM* | 3.16µM* | . | 5.01µM* | ?
CN(C)CCNC(=O)c1ccc(Cn2c(SCc3ccc(F)cc3)nc3cccnc32)cc1 | . | . | . | . | -13.6% | .
CCOC(=O)N1CCC(NC(=O)CC(NS(=O)(=O)c2ccc(Cl)cc2)c2ccco2)CC1 (configuration not stated) | -1.5% | -5.0% | -1.4% | -2.2% | 3.4% | 0.7%
COc1ccc(-c2cc(C(=O)N3CCCCC3)no2)cc1OC | -1.6% | -22.6% | -14.9% | 1.9% | -20.3% | ?
Cc1ccc(C)c(N2CCN(CCCNC(=O)c3cnn(-c4ccccc4Cl)c3C3CCN(C(=O)OC(C)(C)C)CC3)CC2)c1 | . | 15.8µM* | . | . | 2.0% | ?
CCOc1ccc(-c2cc(NC(=O)c3ccc(C)cc3)c(C(=O)OC)s2)cc1 | . | 9.3% | . | . | -6.0% | -0.6%
Cc1ccc(Cc2cn3cc(-c4ccc(F)cc4)nc3s2)cc1 | . | 7.94µM* | . | . | ? | 2.0%
COc1ccc(-c2nc3cc(NC(=O)Cc4ccc(Cl)cc4)ccc3o2)cc1OC | . | 7.94µM* | . | . | 10µM* | ?
Clc1ccccc1Cn1nnc2c(Nc3ccccc3)ncnc21 | -4.4% | -11.4% | -0.2% | -2.3% | -1.4% | ?
COc1ccc(-n2nc3c(c2NC(=O)c2cc4ccccc4oc2=O)CS(=O)(=O)C3)cc1 | -2.4% | 10.3% | -0.9% | -1.5% | 0.7% | 3.0%
Cc1ccc(NC(=O)c2cc(C)nn2-c2ccccc2)cc1 | . | -18.0% | . | . | 9.3% | ?
O=C(O)CCC(=O)c1ccc2c(c1)OCCCO2 | 0.0% | -9.4% | 3.6% | 1.2% | -0.1% | 3.8%
CCCCS(=O)(=O)c1oc(-c2ccc(F)cc2)nc1S(=O)(=O)c1ccc(C)cc1 | . | 3.98µM* | . | . | 12.6µM* | ?
SMILES | Caspase-7 inhib | p53ts 39C kill | Luciferase inh | Casp1 inh | p53ts 32C kill | IkB signaling
Cc1cc(C)c(C#N)c(SCC(=O)Nc2ccccc2C(N)=O)n1 | 1.4% | 2µM* | -13.5% | -3.4% | 12.6µM* | 0.9%
Cc1ccsc1CN(C(=O)c1oc2ccc(F)cc2c1C)C1CCS(=O)(=O)C1 (configuration not stated) | . | 15.5% | . | . | 5.4% | ?
OCCN1CCN(CCC=C2c3ccccc3Sc3ccc(Cl)cc32)CC1 | -1.3%[25.7 µM] | -10.2%[20.6 µM] | -3.9%[25.5 µM] | 0.0%[25.7 µM] | -6.8%[20.6 µM] | 1.2%[25.6 µM]
O=C1C(=O)c2ccccc2C(O)=C1C(CCc1ccccc1)C1=C(O)c2ccccc2C(=O)C1=O | -2.1%[11.5 µM] | 8.0%[9.22 µM] | -4.5%[11.4 µM] | 1.0%[11.5 µM] | 7.9%[9.22 µM] | 10.9%[11.4 µM]
CCN1CCN(C(c2ccc(OC)c(OC)c2)c2nnnn2C(C)(C)C)CC1 (configuration not stated) | -1.9% | 1.6% | -5.6% | -0.3% | 1.4% | -0.1%
C[C@@]12CCC(=O)C=C1CC[C@@H]1[C@@H]2[C@H](O)C[C@]2(C)[C@@H]1CC[C@]2(O)C(=O)CO | 0.8%[25.7 µM] | . | 0.2%[25.5 µM] | 1.5%[25.7 µM] | . | 0.0794µM*!
O=C1CN(C(=O)COC(=O)CCC(=O)c2ccc3c(c2)OCCO3)c2ccccc2N1 | -0.8% | -2.0% | 20µM* | 0.1% | -2.7% | -0.3%
Cc1cccc(N2CCN(CCCNc3ncnc4onc(-c5ccc(F)cc5)c34)CC2C)c1 (configuration not stated) | . | -7.0% | . | . | -9.8% | ?
COC(=O)c1c(SCC(=O)Nc2cc(C)cc(C)c2)[nH]c2ccccc2c1=O | . | 12.6µM* | . | . | ? | ?
COc1cccc(CNc2cc(C)nc3nc(-c4ccc(C)cc4)nn23)c1 | . | 7.94µM* | . | . | ? | ?
CCc1nnc(NC(=O)CSc2nnc(C3CCCCC3)n2-c2ccccc2)s1 | 0.7% | -12.8% | -0.9% | -1.1% | -0.1% | 1.3%
O=C(NCCc1ccccc1)c1ccc2c(c1)nc1n2CCOC1 | . | 10µM* | . | . | 12.6µM* | -3.3%
O=C(Nc1ccccn1)c1ccc(NC(=O)c2ccco2)cc1 | -2.3% | ? | 25.1µM* | -1.8% | ? | ?
OC[C@H]1O[C@@H](n2cnc3c(NCc4ccco4)ncnc32)[C@H](O)[C@@H]1O | 0.0% | ? | . | -0.2% | 15.8µM* | .
CCOC(=O)c1[nH]cc(-c2ccccc2)c1N1CCOCC1 | -0.4% | 7.1% | 2.9% | -0.3% | 6.0% | -2.2%
Cc1ccc(C)c(NC(=O)c2nc(S(=O)(=O)Cc3ccc(F)cc3)ncc2Cl)c1 | . | 3.98µM* | . | . | ? | ?
O=c1oc2ccccc2cc1-c1nc2ccccc2o1 | ? | ? | 15.8µM* | . | ? | ?
N#Cc1c(/N=C/c2ccc(Br)s2)sc2c1CCC2 | . | 11.6% | . | . | -0.9% | .
COc1ccc(S(=O)(=O)Cc2ccc(C(=O)N3CCN(c4cccc(C)c4)C(C)C3)o2)cc1 (configuration not stated) | -7.2% | -3.4% | 3.0% | -4.9% | 1.4% | ?
